# Results published in ChEMBL document CHEMBL1961873, “Compounds: GSK PKIS; Assays: Nanosyn kinase panel” (2012).
# Assays:
# [1] = molecular target: Dual specificity protein kinase CLK3 (Homo sapiens) (UniProt P49761); details: at 1 µM;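 also: each value is the mean inhibition of CLK3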
# [2] = molecular target: Dual specificity tyrosine-phosphorylation-regulated kinase 1A (Homo sapiens) (UniProt Q13627); details: at 0.1 µM
# [3] = molecular target: Dual specificity tyrosine-phosphorylation-regulated kinase 1A (Homo sapiens) (UniProt Q13627); details: at 1 µM
# [4] = molecular target: Dual specificity tyrosine-phosphorylation-regulated kinase 1B (Homo sapiens) (UniProt Q9Y463); details: at 0.1 µM
# [5] = molecular target: Dual specificity tyrosine-phosphorylation-regulated kinase 1B (Homo sapiens) (UniProt Q9Y463); details: at 1 µM
# [6] = molecular target: T1, Dual specificity tyrosine-phosphorylation-regulated kinase 2 (Homo sapiens) (UniProt Q92630); details: at 0.1 µM
# T1 sequence (whole entry): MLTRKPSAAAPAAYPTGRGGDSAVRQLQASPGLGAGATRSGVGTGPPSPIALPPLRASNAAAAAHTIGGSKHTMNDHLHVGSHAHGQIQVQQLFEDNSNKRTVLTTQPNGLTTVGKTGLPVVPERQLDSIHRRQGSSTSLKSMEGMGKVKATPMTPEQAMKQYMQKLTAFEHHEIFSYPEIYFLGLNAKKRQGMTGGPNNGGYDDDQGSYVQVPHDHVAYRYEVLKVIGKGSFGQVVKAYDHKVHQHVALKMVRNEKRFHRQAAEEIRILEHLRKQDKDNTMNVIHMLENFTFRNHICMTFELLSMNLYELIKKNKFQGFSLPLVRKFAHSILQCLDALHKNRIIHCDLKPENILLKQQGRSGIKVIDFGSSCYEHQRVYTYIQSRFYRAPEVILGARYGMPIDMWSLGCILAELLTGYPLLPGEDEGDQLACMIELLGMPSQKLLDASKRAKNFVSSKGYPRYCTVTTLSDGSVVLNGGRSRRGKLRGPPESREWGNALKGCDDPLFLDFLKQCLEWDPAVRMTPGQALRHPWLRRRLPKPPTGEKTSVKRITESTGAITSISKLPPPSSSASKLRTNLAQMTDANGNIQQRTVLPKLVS
# [7] = molecular target: T1, Dual specificity tyrosine-phosphorylation-regulated kinase 2 (Homo sapiens); details: at 1 µM
# [8] = molecular target: Glycogen synthase kinase-3 alpha (Homo sapiens) (UniProt P49840); details: at 0.1 µM
# [9] = molecular target: Glycogen synthase kinase-3 alpha (Homo sapiens) (UniProt P49840); details: at 1 µM
# [10] = molecular target: Glycogen synthase kinase-3 beta (Homo sapiens) (UniProt P49841); details: at 0.1 µM
# [11] = molecular target: Glycogen synthase kinase-3 beta (Homo sapiens) (UniProt P49841); details: at 1 µM
# [12] = molecular target: Homeodomain-interacting protein kinase 1 (Homo sapiens) (UniProt Q86Z02); details: at 0.1 µM
# [13] = molecular target: Homeodomain-interacting protein kinase 1 (Homo sapiens) (UniProt Q86Z02); details: at 1 µM
# [14] = molecular target: T2, Homeodomain-interacting protein kinase 4 (Homo sapiens) (UniProt Q8NE63); details: at 0.1 µM
# T2 sequence (whole entry): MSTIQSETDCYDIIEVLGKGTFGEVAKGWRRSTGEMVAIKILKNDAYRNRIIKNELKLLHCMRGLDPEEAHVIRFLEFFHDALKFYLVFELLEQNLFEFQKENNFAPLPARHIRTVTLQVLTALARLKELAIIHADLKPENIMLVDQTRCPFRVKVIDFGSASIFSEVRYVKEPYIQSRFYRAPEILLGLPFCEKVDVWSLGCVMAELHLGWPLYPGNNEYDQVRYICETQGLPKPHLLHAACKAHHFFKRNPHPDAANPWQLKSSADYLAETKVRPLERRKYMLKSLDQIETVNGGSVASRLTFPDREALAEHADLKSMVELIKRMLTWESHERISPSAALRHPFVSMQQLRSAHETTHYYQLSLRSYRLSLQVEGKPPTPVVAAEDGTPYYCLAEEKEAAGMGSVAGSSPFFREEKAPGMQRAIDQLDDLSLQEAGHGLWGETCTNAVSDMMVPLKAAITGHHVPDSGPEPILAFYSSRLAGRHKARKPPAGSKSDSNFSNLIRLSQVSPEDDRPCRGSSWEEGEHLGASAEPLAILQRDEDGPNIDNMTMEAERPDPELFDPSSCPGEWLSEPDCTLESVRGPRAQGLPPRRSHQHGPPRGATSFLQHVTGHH
# [15] = molecular target: T2, Homeodomain-interacting protein kinase 4 (Homo sapiens); details: at 1 µM
# [16] = molecular target: Mitogen-activated protein kinase 9 (Homo sapiens) (UniProt P45984); details: at 0.1 µM
# [17] = molecular target: Mitogen-activated protein kinase 9 (Homo sapiens) (UniProt P45984); details: at 1 µM
# [18] = molecular target: Mitogen-activated protein kinase 1 (Homo sapiens) (UniProt P28482); details: at 0.1 µM
# [19] = molecular target: Mitogen-activated protein kinase 1 (Homo sapiens) (UniProt P28482); details: at 1 µM
# [20] = molecular target: Mitogen-activated protein kinase 3 (Homo sapiens) (UniProt P27361); details: at 0.1 µM;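 also: each value is a mean inhibition figure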
# Chain of Mitogen-activated protein kinase 3 (Homo sapiens) (P27361 whole entry): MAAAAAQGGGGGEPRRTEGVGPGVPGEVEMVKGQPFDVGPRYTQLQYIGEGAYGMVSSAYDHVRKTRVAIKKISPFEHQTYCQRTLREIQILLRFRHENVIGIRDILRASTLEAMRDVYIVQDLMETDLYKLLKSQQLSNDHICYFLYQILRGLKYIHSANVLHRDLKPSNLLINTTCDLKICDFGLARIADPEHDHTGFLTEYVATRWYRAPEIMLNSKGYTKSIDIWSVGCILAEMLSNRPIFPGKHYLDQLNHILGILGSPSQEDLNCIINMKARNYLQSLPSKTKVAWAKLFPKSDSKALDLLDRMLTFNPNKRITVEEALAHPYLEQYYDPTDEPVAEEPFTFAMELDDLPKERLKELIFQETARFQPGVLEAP
# Chain of Mitogen-activated protein kinase 9 (Homo sapiens) (P45984 whole entry, looked up): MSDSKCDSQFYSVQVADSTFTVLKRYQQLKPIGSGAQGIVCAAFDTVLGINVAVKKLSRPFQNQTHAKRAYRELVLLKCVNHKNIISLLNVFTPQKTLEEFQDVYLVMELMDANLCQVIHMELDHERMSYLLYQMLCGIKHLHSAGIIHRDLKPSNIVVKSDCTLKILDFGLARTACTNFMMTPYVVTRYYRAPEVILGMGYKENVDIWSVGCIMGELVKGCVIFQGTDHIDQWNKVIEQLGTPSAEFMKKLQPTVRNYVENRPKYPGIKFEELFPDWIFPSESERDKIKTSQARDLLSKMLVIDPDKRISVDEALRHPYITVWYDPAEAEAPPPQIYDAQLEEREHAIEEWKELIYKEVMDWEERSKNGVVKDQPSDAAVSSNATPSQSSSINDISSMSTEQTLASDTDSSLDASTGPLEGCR
# Chain of Glycogen synthase kinase-3 beta (Homo sapiens) (P49841 whole entry, looked up): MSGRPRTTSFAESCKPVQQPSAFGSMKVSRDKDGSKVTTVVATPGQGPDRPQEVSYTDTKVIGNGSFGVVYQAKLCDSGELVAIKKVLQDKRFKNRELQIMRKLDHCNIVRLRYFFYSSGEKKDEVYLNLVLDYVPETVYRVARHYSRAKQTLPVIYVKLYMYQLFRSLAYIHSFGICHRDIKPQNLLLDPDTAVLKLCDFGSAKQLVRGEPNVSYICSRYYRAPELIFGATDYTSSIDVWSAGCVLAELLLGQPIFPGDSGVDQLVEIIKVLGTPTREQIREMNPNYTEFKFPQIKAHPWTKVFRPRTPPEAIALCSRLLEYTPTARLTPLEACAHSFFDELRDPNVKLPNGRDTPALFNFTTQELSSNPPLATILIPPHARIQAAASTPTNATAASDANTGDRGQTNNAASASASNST
# Chain of Dual specificity tyrosine-phosphorylation-regulated kinase 1B (Homo sapiens) (Q9Y463 whole entry, looked up): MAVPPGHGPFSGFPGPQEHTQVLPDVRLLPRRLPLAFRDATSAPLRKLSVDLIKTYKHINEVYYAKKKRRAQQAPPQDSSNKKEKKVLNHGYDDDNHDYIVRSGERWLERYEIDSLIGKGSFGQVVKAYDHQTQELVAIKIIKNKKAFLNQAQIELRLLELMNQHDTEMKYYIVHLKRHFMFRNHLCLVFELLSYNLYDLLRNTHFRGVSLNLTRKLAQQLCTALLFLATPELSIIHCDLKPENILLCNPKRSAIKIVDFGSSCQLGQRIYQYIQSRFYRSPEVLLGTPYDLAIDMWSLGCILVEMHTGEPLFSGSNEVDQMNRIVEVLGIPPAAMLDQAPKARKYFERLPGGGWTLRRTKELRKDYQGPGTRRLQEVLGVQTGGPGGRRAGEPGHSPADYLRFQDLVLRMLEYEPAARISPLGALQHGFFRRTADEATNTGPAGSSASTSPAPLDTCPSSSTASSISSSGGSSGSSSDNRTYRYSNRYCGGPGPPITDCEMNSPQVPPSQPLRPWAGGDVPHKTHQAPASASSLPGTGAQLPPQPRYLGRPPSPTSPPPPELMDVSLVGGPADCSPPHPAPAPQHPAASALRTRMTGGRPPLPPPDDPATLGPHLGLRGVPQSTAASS
# Chain of Homeodomain-interacting protein kinase 1 (Homo sapiens) (Q86Z02 whole entry, looked up): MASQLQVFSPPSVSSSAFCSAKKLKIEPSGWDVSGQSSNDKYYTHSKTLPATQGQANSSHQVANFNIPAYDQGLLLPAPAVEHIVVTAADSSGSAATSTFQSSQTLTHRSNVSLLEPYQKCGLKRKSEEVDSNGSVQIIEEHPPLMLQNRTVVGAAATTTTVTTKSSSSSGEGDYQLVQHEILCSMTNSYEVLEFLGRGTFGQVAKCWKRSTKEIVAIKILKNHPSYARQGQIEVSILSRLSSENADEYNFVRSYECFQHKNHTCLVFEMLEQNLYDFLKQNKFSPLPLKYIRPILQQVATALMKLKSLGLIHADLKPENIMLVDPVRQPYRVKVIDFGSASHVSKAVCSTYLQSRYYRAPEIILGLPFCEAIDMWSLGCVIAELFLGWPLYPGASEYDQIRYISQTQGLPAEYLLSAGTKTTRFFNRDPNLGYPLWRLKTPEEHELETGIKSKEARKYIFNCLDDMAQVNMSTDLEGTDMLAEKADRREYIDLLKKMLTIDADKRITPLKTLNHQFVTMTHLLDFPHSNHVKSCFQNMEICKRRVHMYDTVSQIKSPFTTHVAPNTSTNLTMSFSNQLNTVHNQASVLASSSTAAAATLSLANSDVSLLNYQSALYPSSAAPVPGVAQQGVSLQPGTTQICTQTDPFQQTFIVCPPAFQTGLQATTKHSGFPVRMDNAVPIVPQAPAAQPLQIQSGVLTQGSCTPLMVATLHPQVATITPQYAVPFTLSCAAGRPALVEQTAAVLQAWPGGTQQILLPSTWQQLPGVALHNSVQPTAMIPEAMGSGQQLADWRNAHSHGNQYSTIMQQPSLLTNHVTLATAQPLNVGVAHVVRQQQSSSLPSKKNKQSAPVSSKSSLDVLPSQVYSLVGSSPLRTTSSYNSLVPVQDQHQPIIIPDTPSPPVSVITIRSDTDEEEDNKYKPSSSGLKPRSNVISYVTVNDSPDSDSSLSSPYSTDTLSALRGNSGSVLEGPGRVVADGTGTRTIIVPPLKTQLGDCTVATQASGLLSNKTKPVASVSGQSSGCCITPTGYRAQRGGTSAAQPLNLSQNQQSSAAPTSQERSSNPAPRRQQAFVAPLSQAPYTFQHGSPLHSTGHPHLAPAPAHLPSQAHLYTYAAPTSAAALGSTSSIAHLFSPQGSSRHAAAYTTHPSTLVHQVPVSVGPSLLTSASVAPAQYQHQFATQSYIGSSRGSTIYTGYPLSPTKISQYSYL
# Chain of Glycogen synthase kinase-3 alpha (Homo sapiens) (P49840 2-483 limits assumed): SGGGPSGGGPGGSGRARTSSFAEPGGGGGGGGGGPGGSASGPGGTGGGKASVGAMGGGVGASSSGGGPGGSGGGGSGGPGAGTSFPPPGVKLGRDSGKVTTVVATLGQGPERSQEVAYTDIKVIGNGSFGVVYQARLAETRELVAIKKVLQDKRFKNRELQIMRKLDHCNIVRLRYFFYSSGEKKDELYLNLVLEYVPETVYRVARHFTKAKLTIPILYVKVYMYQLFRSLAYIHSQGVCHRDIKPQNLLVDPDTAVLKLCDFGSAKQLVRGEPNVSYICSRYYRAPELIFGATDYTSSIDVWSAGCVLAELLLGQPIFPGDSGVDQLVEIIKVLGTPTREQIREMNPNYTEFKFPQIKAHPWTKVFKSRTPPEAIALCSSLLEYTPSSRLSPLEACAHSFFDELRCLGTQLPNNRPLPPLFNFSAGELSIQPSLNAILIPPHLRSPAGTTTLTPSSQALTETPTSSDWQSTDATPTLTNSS
# Chain of Dual specificity protein kinase CLK3 (Homo sapiens) (P49761 whole entry, looked up): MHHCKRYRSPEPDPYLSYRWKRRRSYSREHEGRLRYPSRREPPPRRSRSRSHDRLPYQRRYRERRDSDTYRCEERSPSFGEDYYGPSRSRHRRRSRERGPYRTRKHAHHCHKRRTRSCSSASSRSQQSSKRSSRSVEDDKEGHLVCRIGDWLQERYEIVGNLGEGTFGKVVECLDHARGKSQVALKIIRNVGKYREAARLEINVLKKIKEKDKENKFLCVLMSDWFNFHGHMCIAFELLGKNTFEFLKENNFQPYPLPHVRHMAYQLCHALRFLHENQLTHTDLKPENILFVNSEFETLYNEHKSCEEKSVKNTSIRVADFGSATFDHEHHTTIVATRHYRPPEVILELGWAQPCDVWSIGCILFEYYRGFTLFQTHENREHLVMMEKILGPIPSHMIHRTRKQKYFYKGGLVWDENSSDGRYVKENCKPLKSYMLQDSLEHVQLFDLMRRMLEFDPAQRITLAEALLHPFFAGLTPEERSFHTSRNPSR
# Chain of Mitogen-activated protein kinase 1 (Homo sapiens) (P28482 whole entry): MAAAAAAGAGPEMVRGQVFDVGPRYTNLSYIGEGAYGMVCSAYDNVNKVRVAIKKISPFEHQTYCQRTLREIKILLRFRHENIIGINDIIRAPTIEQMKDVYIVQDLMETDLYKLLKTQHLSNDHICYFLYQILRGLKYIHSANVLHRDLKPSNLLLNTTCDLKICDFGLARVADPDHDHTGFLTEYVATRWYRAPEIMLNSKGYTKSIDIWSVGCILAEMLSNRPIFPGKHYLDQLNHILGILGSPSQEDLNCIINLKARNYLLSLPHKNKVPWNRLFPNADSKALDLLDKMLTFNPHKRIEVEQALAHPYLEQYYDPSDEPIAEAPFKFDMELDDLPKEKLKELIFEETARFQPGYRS
Structure (SMILES),inhibition [1] [%],inhibition [2] [%],inhibition [3] [%],inhibition [4] [%],inhibition [5] [%],inhibition [6] [%],inhibition [7] [%],inhibition [8] [%],inhibition [9] [%],inhibition [10] [%],inhibition [11] [%],inhibition [12] [%],inhibition [13] [%],inhibition [14] [%],inhibition [15] [%],inhibition [16] [%],inhibition [17] [%],inhibition [18] [%],inhibition [19] [%],inhibition [20] [%]
CCCN1CCCC(c2ccc(Nc3nc(Nc4cc(F)ccc4C(N)=O)c4cc[nH]c4n3)c(OC)c2)C1 (stereo not given),22.3,67.5,82.7,72,82.4,36.3,82.3,1.49,2.99,0.7,4.25,46,79.5,58.1,84.3,70.3,91.3,8.06,36.5,5.61
NS(=O)(=O)c1ccc(-c2cc3ccncc3cc2OCc2ccccc2)cc1,3.69,1.26,4.84,0.97,2.12,2.46,3.11,2.45,4.95,2.08,3.98,1.69,4.62,3.58,6.62,3.39,6.21,5.32,3.37,4.03
COC(=O)c1cncc(/C=C/c2c(C)cc(O)cc2C)c1,3.16,2.81,7.4,0.83,4.47,3.09,4,7.07,14.3,6.58,12.9,5.96,7.63,2.51,6.29,-0.35,2.18,4.28,4.13,3.96
Cc1ccc(Nc2ccnc(Nc3cccc(C(N)=O)c3)n2)cc1O,3.09,2.45,26.5,-1.03,11.8,2.25,7.18,0.67,14.9,0.74,17.4,-4.04,0.47,2.33,10.8,3.91,14.6,4.59,4.19,3.66
N#Cc1c(NC(=O)c2ccccc2F)sc2c1CCCC2,-0.09,-0.74,1.91,0.18,0.36,-2,-2.88,-0.74,0.03,-0.5,-0.09,-4.32,-0.26,-0.44,1.41,-2.15,2.33,-0.94,-1.13,-1.39
CS(=O)(=O)Nc1cccc(-c2ccc3c(NC(=O)C4CC4)n[nH]c3c2)c1,0.41,-0.85,2.54,-0.36,0.44,1.73,0.58,2.17,10.3,1.76,9.5,-3.76,0.93,-0.79,-0.86,2.2,0.27,-0.71,1.14,2.44
O=C1Nc2ccccc2/C1=C/Nc1ccc2[nH]c(=O)[nH]c2c1,4.44,6.01,23.3,2.68,16.1,4.31,11.1,3.7,14.4,2.99,12,1.38,6.25,2.76,5.62,4.66,12.5,5.93,5.63,5.69
COC(=O)c1ccc2c(c1)C(=Cc1cc(Br)c(O)c(Br)c1)C(=O)N2,7.3,14.2,61.9,9.22,53.5,5.68,18.8,9.38,42.9,9.77,44.2,10.2,60.8,4.27,35,4.88,11,3.12,6.19,4.78
c1ccc(Cc2nc3ccc(Nc4ncnc5ccccc45)cc3[nH]2)cc1,5.49,6.02,9.77,5.37,8.13,1.99,3.84,5.62,9.56,5.99,7.73,6.99,9.6,4.87,9.82,1.51,3.95,3.59,3.76,2.28
Cc1cc(Cl)cc2c1NC(=O)C2=NNc1ccc(S(N)(=O)=O)cc1,0.83,1.45,2.28,-0.62,1.24,0.8,2.04,2.99,6.57,1.19,5.76,1.47,1.67,0.61,2.42,-0.14,2.41,4.09,2.74,2.98
Cc1ccc(NC(=O)CC2CC2)cc1-c1ccc(C(=O)NCC2CC2)cc1,1.83,0.93,3.49,0.61,1.49,2.06,2.68,2.32,2.3,1.75,3.08,-0.11,1.56,2.64,4.19,3.4,3.8,2.01,3.96,5.26
COc1ccc2ncnc(Nc3ccc(OCc4ccccc4)cc3)c2c1,1.64,1.05,3.73,-0.87,1.35,1.27,2.65,1.55,4.44,1.06,0.7,0.26,3.41,0.67,1.18,3.85,2.97,2.37,2.37,4.06
Cc1cc(-c2ccccn2)cc(C)c1/C=C/c1cncc(-c2nn[nH]n2)c1,0.95,2.5,1.98,2.58,4.24,3.69,4.85,5.73,12.5,5.72,13.7,1.03,5.14,1.94,7.19,5.13,9.24,4.92,7.24,5.71
COc1cccc(-n2ncc3c(N/N=C/c4ccc(S(C)(=O)=O)cc4)ncnc32)c1,13.5,23.1,64.3,9.87,47.3,14.5,24.9,72.7,80.6,70.4,79,21.4,64.3,18.3,60.6,1.92,4.9,1.63,1.93,2.27
